Reference: article PMC4336329 (PLoS ONE, 2015)
About 2,200 (0.71%) of roughly 310,000 compounds showed an effect of 50% or more. Effects have a minus sign here. The entries come from a sample that favours strong results as a whole.

biological target: human ether-à-go-go-related gene (hERG) potassium channel (human, UniProt Q12809); assay: primary screen, population patch clamp on CHO cells stably expressing hERG; higher = less effect of the substance
Sequence (Q12809 whole entry, looked up): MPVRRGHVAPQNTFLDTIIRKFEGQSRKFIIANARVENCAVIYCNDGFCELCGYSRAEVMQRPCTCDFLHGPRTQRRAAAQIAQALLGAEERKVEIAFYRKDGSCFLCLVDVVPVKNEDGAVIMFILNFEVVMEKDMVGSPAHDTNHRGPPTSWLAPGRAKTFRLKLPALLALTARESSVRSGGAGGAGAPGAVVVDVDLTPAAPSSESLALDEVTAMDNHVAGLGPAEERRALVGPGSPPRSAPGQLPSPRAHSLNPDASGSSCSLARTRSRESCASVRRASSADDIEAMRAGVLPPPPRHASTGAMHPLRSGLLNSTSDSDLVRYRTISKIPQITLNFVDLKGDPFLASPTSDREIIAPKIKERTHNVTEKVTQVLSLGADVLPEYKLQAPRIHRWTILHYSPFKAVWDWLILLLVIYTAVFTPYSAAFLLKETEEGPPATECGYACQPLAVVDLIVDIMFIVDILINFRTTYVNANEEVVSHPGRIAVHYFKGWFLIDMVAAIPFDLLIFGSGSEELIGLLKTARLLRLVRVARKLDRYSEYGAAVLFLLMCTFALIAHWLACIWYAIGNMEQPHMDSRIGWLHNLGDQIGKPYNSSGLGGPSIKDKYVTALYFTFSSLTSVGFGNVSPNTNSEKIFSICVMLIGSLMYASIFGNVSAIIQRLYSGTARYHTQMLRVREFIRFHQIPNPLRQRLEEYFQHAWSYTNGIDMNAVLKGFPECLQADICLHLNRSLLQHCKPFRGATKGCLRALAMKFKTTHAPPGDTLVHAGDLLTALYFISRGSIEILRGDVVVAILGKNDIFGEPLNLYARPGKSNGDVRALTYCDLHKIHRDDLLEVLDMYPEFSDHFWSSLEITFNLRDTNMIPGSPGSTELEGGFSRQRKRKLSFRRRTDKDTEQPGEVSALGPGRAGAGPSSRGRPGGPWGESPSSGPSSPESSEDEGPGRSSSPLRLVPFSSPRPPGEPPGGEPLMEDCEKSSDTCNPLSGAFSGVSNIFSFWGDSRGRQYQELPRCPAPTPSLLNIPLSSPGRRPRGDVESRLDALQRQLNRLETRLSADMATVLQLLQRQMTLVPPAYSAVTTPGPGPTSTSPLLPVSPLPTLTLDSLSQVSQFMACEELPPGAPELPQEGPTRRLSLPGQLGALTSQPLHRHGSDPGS

Row | SMILES | hERG current change (%, negative = inhibition) at 1uM [%]
1 | Cc1c(-c2ccccc2)oc2c(C(=O)OCC(=O)Nc3cccc(F)c3)cccc2c1=O | 5.94
2 | Cc1ccc2[nH]c(=O)c(-c3nc4ccccn4c3NCc3ccco3)cc2c1 | -4.3
3 | COc1ccc(OCC(=O)Nc2ccc(OC)c(S(=O)(=O)N3CCCCC3)c2)cc1 | -2.82
4 | O=C(NCc1ccc2c(c1)OCO2)c1ccc(S(=O)(=O)C(F)F)cc1 | -0.408
5 | CCN(C(=O)CSc1nc2ccccc2c(=O)n1-c1ccc(C)cc1)C1CCS(=O)(=O)C1 (stereo not shown) | 1.16
6 | CN1CCCN(C(=O)/C=C/c2ccc(F)cc2)CC1 | -5.11
7 | COc1cccc(OC)c1OCCCCN1CCCC1 | 4.67
8 | COc1ccccc1C(=O)NNC(=O)C12CC3CC(CC(C3)C1)C2 | 12.4
9 | Cc1ccc(OCC(O)CN2CCN(CC(O)COc3ccc(C)cc3Cl)CC2)c(Cl)c1 (stereo not shown) | -5.75
10 | CCOC(=O)C1CCN(C(=O)Cn2cc(C(=O)C3CC3)c3ccccc32)CC1 | 13.4
11 | CC(C)Oc1ccc(Nc2ncnc3ccccc23)cc1.Cl | 3.47
12 | N#Cc1ccc(CN2CCN(C(=O)CCNS(=O)(=O)c3ccc(F)c(F)c3)CC2)cc1 | -62.3
13 | Cc1noc(C)c1C(=O)Nc1nc2ccc(F)cc2s1 | 2.2
14 | Cc1ccc(-n2c(-c3ccccc3)c[n+]3c2CCc2ccccc2-3)c(C)c1.[Br-] | -82.5
15 | Nc1nc(NCc2ccco2)nc(Nc2cccc(F)c2)c1[N+](=O)[O-] | 18.1
16 | O=C1CCC(/C=C/c2ccccc2)=NN1Cc1ccc(Cl)c(Cl)c1 | 2.78
17 | COCCCn1c(=N)c(C(=O)NCc2ccc3c(c2)OCO3)cc2c(=O)n3ccccc3nc21 | -87.4
18 | NC(=O)NC(c1ccc(Cl)cc1)c1ccccc1Cl (stereo not shown) | 7.43
19 | COc1ccc(CN2CCC(n3nccc3NC(=O)C3CCCC3)CC2)cc1 | -47.4
20 | COc1ccc(NC(=O)Cn2nnc(C(=O)NCCc3ccc(OC)c(OC)c3)c2N)c(OC)c1 | -1.5
21 | C=CCn1c(SCC(=O)NCc2ccc3c(c2)OCO3)nnc1-c1cccnc1 | 8.01
22 | O=C(N/N=C/c1ccc(-c2cccc([N+](=O)[O-])c2)o1)[C@H]1C[C@@H]1c1ccccc1 | 3.49

Row | SMILES | hERG current change (%, negative = inhibition) at 1uM [%]
23 | COC(=O)c1ccc(NC(=O)C2C3CCC(C3)C2C(=O)O)cc1 (stereo not shown) | 3.27
24 | COCCN(C(=O)c1csnn1)C(C(=O)NC1CCCC1)c1ccccc1F (stereo not shown) | 12.6
25 | Cc1ccc(S(=O)(=O)c2cc3c(=O)n4ccccc4nc3n(Cc3ccco3)c2=N)cc1 | -0.218
26 | COc1ccc(C(=O)N2CCN(Cc3ccccc3[N+](=O)[O-])CC2)cc1.O=C(O)C(=O)O | -20.9
27 | CC(C)c1ccc2c(c1)c(SC(C)(C)C)c(CC(C)(C)C(=O)O)n2Cc1ccc(Cl)cc1 | 5.14
28 | COc1ccc(C(=O)N2CCN(C3CCCCC3)CC2)c(OC)c1 | -75
29 | CCNC(=O)c1ccc(CSc2nc3ccccc3s2)cc1 | 11.4
30 | Cc1ccc(NC(=O)C2CC(=O)N(CCc3ccccc3)C2)c(C)c1 (stereo not shown) | 2.1
31 | COc1cccc(CN2CC(C(=O)N3CCCCCCC3)CCC2=O)c1 (stereo not shown) | 9.63
32 | Cc1ccc(N2CCN(CC(O)COc3ccc([N+](=O)[O-])cc3)CC2)cc1 (stereo not shown) | -65.4
33 | Cn1c(Nc2ccccc2)nc2ccccc21 | 8.25
34 | Cc1ccc(S(=O)(=O)N(CC(O)CN2CCCCC2)c2ccccc2)cc1.Cl (stereo not shown) | -60.5
35 | CCCc1c(C(=O)N/N=C/c2cccnc2)nnn1-c1nonc1N | 16.6
36 | CCC(=O)OC1(c2ccccc2)C(C)CN(C)CC1C.Cl (stereo not shown) | 8.82
37 | COc1ccc(OC)c(-n2c(CNC3CCN(Cc4ccccc4)CC3)nc3ccccc3c2=O)c1 | -69.9
38 | CC1CN(C(=O)c2c(Br)cnn2C)CC(C)O1 (stereo not shown) | 4.32
39 | CCCCc1nc(NCC2CCCO2)c(C#N)c2c1COC(C)(C)C2 (stereo not shown) | 6.42
40 | CCCN(CCC)CC(O)COc1ccc([N+](=O)[O-])cc1 (stereo not shown) | -81.4
41 | CCCCNC(=O)N1CCOCCOCCN(C(=O)NCCCC)CCOCCOCC1 | 7.75
42 | CN1CCN(C(=O)/C(=C/c2ccccc2)c2ccccc2)CC1 | -33.2
43 | [Cl-].[NH3+]CCCn1c(C(=O)c2ccc(Cl)cc2)c2ccc([N+](=O)[O-])cc2[n+]1[O-] | -47.1
44 | CCOc1cc(CN2CCC(CO)(Cc3cccc(C(F)(F)F)c3)CC2)ccc1OC | -78

Row | SMILES | hERG current change (%, negative = inhibition) at 1uM [%]
45 | CS(=O)(=O)N1CCN(c2ccccc2NC(=O)c2ccc3c(c2)OCCO3)CC1 | 9.09
46 | Cc1cccn2c(=O)c3cc(C(=O)NC4CCCCC4)c(=N)n(Cc4ccc(F)cc4)c3nc12 | -16
47 | CCOc1ccccc1CN1CCN(Cc2ccon2)CC1CCO (stereo not shown) | -7.08
48 | Fc1ccc(NC(=S)NC2CCN(Cc3ccccc3)CC2)cc1 | 6.75
49 | CN(C)c1ccc(NC(=O)CSc2nc3ccccc3c(=O)n2CC2CCCO2)cc1 (stereo not shown) | 17.3
50 | CC(=O)c1ccc(S(=O)(=O)N2CCCC(N(C)CCc3ccccn3)C2)cc1 (stereo not shown) | -44.4
51 | Clc1cccc(OCCN2CCOCC2)c1.O=C(O)C(=O)O | 5.84
52 | CCNc1nc(CSc2ccccc2)nc2sc(C)c(C)c12 | 6.57
53 | COc1ccccc1CCC(=O)Nc1nc2ccccc2[nH]1 | 18.7
54 | C=CCNc1cnn(-c2ccc(C)cc2)c(=O)c1Sc1ccc(C)cc1 | 13.8
55 | COc1ccc(NC(=O)c2cc([N+](=O)[O-])ccc2NC(=O)CNC2CCCCC2C)c(OC)c1 (stereo not shown) | -78.8
56 | CCN(CCCNC(=O)CCn1c(=S)[nH]c2cc3c(cc2c1=O)OCO3)c1cccc(C)c1 | 11.5
57 | COC(=O)C1=C(C(=O)OC)SC2(S1)C(C(=O)OC)=C(C(=O)OC)SC1=C2c2cccc(C)c2NC1(C)C | -79.1
58 | O=S(=O)(c1cccc(-c2nnc(SCc3nc4ccccc4s3)o2)c1)N1CCOCC1 | -2.26
59 | CCC(c1nnnn1CCc1ccccc1)N1CCN(c2ccc(OC)cc2)CC1 (stereo not shown) | 14.5
60 | COc1ccc(C(=O)C(OC(=O)c2ccccc2)c2ccccc2)cc1 (stereo not shown) | 2.14
61 | Brc1cc2c(cc1Br)OCCOCCOCCO2 | 5.78
62 | O=S(=O)(c1ccc(Cl)cc1)N1CCN(C2CCCCCC2)CC1 | 1.61
63 | COc1ccc(C(=O)N2CCC(C(=O)Nc3ccc(C)cc3)CC2)cc1 | -31.9
64 | COc1ccc(OCC(O)CN2CCc3ccccc3C2)cc1.Cl (stereo not shown) | -2.53
65 | COC(=O)COC(=O)c1ccc(O)cc1 | -12.9
66 | O=C(NCCN1C(=O)C2C3C=CC(C3)C2C1=O)Nc1ccccn1 (stereo not shown) | 5.7

Row | SMILES | hERG current change (%, negative = inhibition) at 1uM [%]
67 | COc1cc(C(CCN2CCCCC2)c2c(OC)cc(OC)c3c(C)cc(=O)oc23)cc(OC)c1OC (stereo not shown) | -96.3
68 | O=C1CC(N2CCN(C/C=C/c3ccccc3)CC2)C(=O)N1CCc1ccccc1 (stereo not shown) | -4.01
69 | Cc1ccc(Cn2c(SC3CCOC3=O)nc3ccccc3c2=O)cc1 (stereo not shown) | -6.65
70 | O=C(COc1ccc(Br)cc1)N1CCN(C2CCCC2)CC1 | -42.1
71 | N#C/C(=C1\CCCN1)c1ccc2ccccc2n1 | 8.93
72 | CCO.CN1CC=C2C(C#N)=C(N)C(C#N)(C#N)[C@H](c3ccoc3)[C@H]2C1 | 6.1
73 | Cl.O=C(COc1ccccc1F)NC1CCN(Cc2ccccc2)CC1 | -3.6
74 | CN1CCN(c2nc(Nc3ccc(O)cc3)nc3ccccc23)CC1.Cl | -1.34
75 | CCOc1ccc(NS(=O)(=O)c2ccc(C(=O)NCC3(N(C)C)CCCCC3)cc2)cc1 | 6.85
76 | O=C(NNC(=O)C1CCCO1)c1ccc(Br)cc1 (stereo not shown) | 8.75
77 | CCOC(=O)c1c(NC(=S)Nc2ccccc2)sc2c1CCN(CCc1ccccc1)C2 | 2.54
78 | COc1ccccc1CCCNC(=O)C1CCC(=O)N(CCc2ccc(Cl)cc2)C1 (stereo not shown) | -3.88
79 | CCOC(=O)C1(CCOc2ccccc2)CCN(Cc2cc(OC)ccc2OC)CC1 | -60.1
80 | CCOCCCN(C)C1CCN(C(=O)c2oc3ccccc3c2NC(=O)COc2cccc(C)c2)CC1 | -62.4
81 | CCN(CC)/C(=N\S(=O)(=O)c1ccccc1C)c1ccccc1 | -5.09
82 | COc1ccc(CNC(=O)c2cc3c(=O)n4ccccc4nc3n(Cc3cccnc3)c2=N)cc1 | -32.6
83 | Cc1ccc(S(=O)(=O)N2CCCCC2)cc1C(=O)N(CCc1ccccc1)Cc1ccccc1 | 12.2
84 | COc1ccc(CN2CCC(C(=O)Nc3ccc(Oc4ccccc4)nc3)CC2)cc1F | -37.8
85 | O=C(CCC1CCN(C(=O)c2ccccc2Cl)CC1)NCc1ccc(F)cc1 | 4.08
86 | CCn1c(SCC(=O)Nc2cccc(C)n2)nnc1-c1ccco1 | 0.773
87 | Cc1ccc(-c2nn3nnnc3c3ccccc23)cc1C | -5.22
88 | Cc1cc(N)n(-c2cc(C)c3ccccc3n2)n1 | 9.59
